Source: PubChem BioAssay AID1942 (Johns Hopkins Ion Channel Center, 2009)
About 580 (24%) of roughly 2,400 compounds were called active. Not all results are given here. Values without a mark were called inactive.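 How the source made its calls: active means activity change at or above the mean plus 3 SD of buffer wells without dofetilide, per plate; inactive means the rest.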

These molecules were tested against Potassium voltage-gated channel subfamily KQT member 2 (Rattus norvegicus) (UniProt O88943) (assay: rat KCNQ2 channel activation by compounds alone, confirmation, counter-screen for hERG block protector project, cell-based, CHO, FluxOR thallium flux (AID 1942;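 further: normalized value minus buffer-control mean plus three SD of buffer wells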)). Settings: CHO-KCNQ2 cells, FluxOR thallium flux fluorescence; at 10 µM; stronger effect = higher value.
Sequence of Potassium voltage-gated channel subfamily KQT member 2 (Rattus norvegicus) (O88943 whole entry, looked up): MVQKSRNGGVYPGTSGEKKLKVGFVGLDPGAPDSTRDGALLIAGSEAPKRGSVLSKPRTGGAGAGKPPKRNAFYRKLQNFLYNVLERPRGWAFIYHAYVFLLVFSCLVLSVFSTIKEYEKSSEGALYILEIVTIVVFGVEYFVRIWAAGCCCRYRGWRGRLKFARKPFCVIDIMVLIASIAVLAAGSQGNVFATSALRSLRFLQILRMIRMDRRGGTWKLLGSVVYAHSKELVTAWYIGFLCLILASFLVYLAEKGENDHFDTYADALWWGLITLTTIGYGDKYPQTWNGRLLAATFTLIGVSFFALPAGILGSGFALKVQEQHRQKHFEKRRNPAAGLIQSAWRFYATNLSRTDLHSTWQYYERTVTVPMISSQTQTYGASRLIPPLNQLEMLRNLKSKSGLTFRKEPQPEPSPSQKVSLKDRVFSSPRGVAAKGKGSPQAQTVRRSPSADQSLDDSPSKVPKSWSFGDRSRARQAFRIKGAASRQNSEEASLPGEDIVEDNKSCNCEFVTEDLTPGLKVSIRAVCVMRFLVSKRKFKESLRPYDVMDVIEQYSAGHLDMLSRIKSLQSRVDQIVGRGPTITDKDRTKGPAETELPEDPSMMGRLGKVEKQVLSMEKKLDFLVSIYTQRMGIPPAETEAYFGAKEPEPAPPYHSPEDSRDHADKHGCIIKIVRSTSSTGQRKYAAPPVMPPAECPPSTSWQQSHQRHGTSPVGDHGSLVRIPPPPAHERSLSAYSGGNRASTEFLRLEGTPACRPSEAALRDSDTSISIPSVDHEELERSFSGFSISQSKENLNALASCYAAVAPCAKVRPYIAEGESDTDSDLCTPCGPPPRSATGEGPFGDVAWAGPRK
In the case of Cc1cc2[nH]c(=O)c(=O)[nH]c2cc1S(=O)(=O)N1CCN(c2cccc(C)c2C)CC1, the activity change, less the hit threshold is reported as -10.5%.
COc1ccc(CNC(=O)C(=O)c2cn(CC(=O)N3CCCC3)c3ccccc23)cc1 showed an activity change, less the hit threshold of -11.5%.
For COc1cc(C2NC(=O)NC(O)(C(F)(F)F)C2C(C)=O)cc(OC)c1OC (stereo not given), the activity change, less the hit threshold was -20.3%.
CCCCNC(=S)NNC(=O)c1ccc2c(c1)OCO2 was tested, and the activity change, less the hit threshold was -24.3%.
For COc1ccc(OCC(=O)NNC(=O)C(=O)Nc2cc(OC)ccc2OC)cc1, the activity change, less the hit threshold was 15.9% (active).
In the case of O=C1NCC(=O)N2C(c3ccccc3)c3[nH]c4ccccc4c3C[C@@H]12 (stereo not given in full), the activity change, less the hit threshold is reported as -11.9%.
OC(COC(c1ccccc1)c1ccccc1)CN1CCCCC1 (stereo not given) gave an activity change, less the hit threshold of -23.9%.
In the case of O=C(c1ccc(CS(=O)c2cccc(Cl)c2)o1)N1CCCCCC1 (stereo not given), the activity change, less the hit threshold is reported as -25.8%.
In the case of CC(NC(=O)c1ccncc1)C(C)(C)C (stereo not given), the activity change, less the hit threshold is reported as 2.9% (active).
With CCCOc1ccc(-c2c(C(=O)N/N=C/c3ccccc3OCC)nnn2-c2nonc2N)cc1 the activity change, less the hit threshold was -19.7%.
For O=c1c2cc(Br)ccc2nc(-c2ccc(Cl)cc2)n1O, the activity change, less the hit threshold was 133% (active).
COc1ccc2ncc(OC(C)=O)cc2c1 was tested, and the activity change, less the hit threshold was -7.9%.
CO/N=C(\CCC(=O)O)c1cccs1 gave an activity change, less the hit threshold of -9.3%.
NC(=O)C1CCN(C(=O)CC(c2ccccc2)c2ccccc2)CC1 gave an activity change, less the hit threshold of -24%.
CCC(C)NC(=O)CSc1ncnc2sccc12 (stereo not given) gave an activity change, less the hit threshold of -14.8%.
CC(C)(C)NC(=O)C(=O)NNC(=O)c1ccc(C(C)(C)C)cc1 was tested, and the activity change, less the hit threshold was 27.1% (active).
With Cc1ccccc1C(=O)NNC(=O)c1cccc([N+](=O)[O-])c1 the activity change, less the hit threshold was -19.8%.
For O=[N+]([O-])c1ccc(Nc2ccccc2F)nc1, the activity change, less the hit threshold was -2.6%.
In the case of Cc1nn(C)c(C(=O)NC(=S)Nc2ccccc2Br)c1Cl, the activity change, less the hit threshold is reported as 11.8% (active).
For O=C(COc1ccc2c3c(c(=O)oc2c1)CCC3)N[C@@H](Cc1ccccc1)C(=O)O, the activity change, less the hit threshold was 8.1% (active).
O=C(N/N=C/c1ccc(Sc2ccccn2)o1)c1cc2ccccc2cc1O gave an activity change, less the hit threshold of -4.5%.
CCCCCCc1cc2cc(-c3nnc(-c4ccccc4O)o3)c(=O)oc2cc1O showed an activity change, less the hit threshold of -7%.
Work on Cc1cc2nccc(-c3ccc(Cl)cc3Cl)n2n1 yielded an activity change, less the hit threshold of -9.7%.
Molecule CCOC(=O)c1[nH]c(=O)[nH]c1COC(=O)c1cc2ccccc2o1 has an activity change, less the hit threshold of -20.5%.
CC(C)(C)NC(=O)C(=O)NNC(=O)COc1ccccc1 was tested, and the activity change, less the hit threshold was -16.3%.
With CN1N=C(C(=O)N2CCc3c([nH]c4ccccc34)C2c2c(F)cccc2Cl)CCC1=O (stereo not given) the activity change, less the hit threshold was -22.4%.
Cc1cc(-c2cccc(Br)c2)c(C#N)c(N)n1 showed an activity change, less the hit threshold of -13.8%.
CCN(CC)CCOC(=O)C(c1ccccc1)c1ccccc1 showed an activity change, less the hit threshold of -11.4%.
In the case of CCOC(=O)N1CCN(C(=O)c2ccc(CN(c3ccc(C)c(C)c3)S(C)(=O)=O)cc2)CC1, the activity change, less the hit threshold is reported as -15.6%.
For C=CCN(CC=C)C(=S)NC(=O)c1ccc(C)c(Br)c1, the activity change, less the hit threshold was 135% (active).
With O=c1c(O)c(-c2ccc3c(c2)OCO3)oc2ccccc12 the activity change, less the hit threshold was 12% (active).
With O=C(COC(=O)c1cccs1)NCCN1C(=O)CSC1=O the activity change, less the hit threshold was -22%.
CCCCCn1c(=S)[nH]c2ncccc2c1=O was tested, and the activity change, less the hit threshold was 17.1% (active).
CC(C)(C)Cc1nnc(NC(=O)c2ccco2)s1 was tested, and the activity change, less the hit threshold was -19.2%.
Molecule CN(c1cccc(NS(=O)(=O)c2cccc([N+](=O)[O-])c2)c1)S(C)(=O)=O has an activity change, less the hit threshold of -9.2%.
With O=C(Nc1ccccc1)O/N=C/c1ccncc1 the activity change, less the hit threshold was -19.6%.
Molecule CCC1=C(OC(=O)N(CC)CC)N2C(=O)OC(=NCC3CC3)[C@]2(C)[C@H]2C1=CC[C@H]1C(=O)N(C)C(=O)[C@H]12 has an activity change, less the hit threshold of -15.9%.
CN1CCN(C(=S)NC(=O)c2ccc(C(C)(C)C)cc2)CC1 was tested, and the activity change, less the hit threshold was -16.2%.
NC(=O)c1nsc(C(=O)N(CC(=O)NCc2ccccc2)c2ccc(F)cc2)c1N was tested, and the activity change, less the hit threshold was -23.6%.
CCCC(=O)n1nc(-c2ccccc2)nc1N was tested, and the activity change, less the hit threshold was -17.9%.
For O=C(O)CN1C(=O)c2ccc(Oc3ccc4c(c3)C(=O)N(CC(=O)O)C4=O)cc2C1=O, the activity change, less the hit threshold was -11.1%.
In the case of O=C(CSc1ncnc2c1cnn2-c1ccc(Cl)cc1)NCc1ccc2c(c1)OCO2, the activity change, less the hit threshold is reported as -11.1%.
For O=S(=O)(NCc1ccc(Cl)cc1Cl)c1ccc(N2CCOCC2)nc1, the activity change, less the hit threshold was -15%.
CSc1nc2sc3c(c2c(=S)[nH]1)CC(C)(C)OC3 was tested, and the activity change, less the hit threshold was 73.2% (active).
CC(C)c1ccc(/C=N/n2c(COc3ccccc3)n[nH]c2=S)cc1 was tested, and the activity change, less the hit threshold was -16.5%.
C=CCn1c(=S)[nH]c2scc(-c3ccc(C)o3)c2c1=O was tested, and the activity change, less the hit threshold was 80.3% (active).
For O=S(=O)(NC(=S)NC1CCCCC1)c1ccc(Br)cc1, the activity change, less the hit threshold was 5.4% (active).
COC(=O)Cn1c(=NC(=O)c2sc3ccccc3c2Cl)sc2cc(S(N)(=O)=O)ccc21 showed an activity change, less the hit threshold of -18.9%.
CCn1c(O)c(N=NC(=O)CNC(=O)c2ccccc2F)c2ccccc21 gave an activity change, less the hit threshold of -8.6%.
In the case of Cc1cccc(C(=O)NC(=S)NNC(=O)c2ccc(Cl)cc2)c1, the activity change, less the hit threshold is reported as -29%.
